# In all, about 220,000 compounds went through this assay and about 2,000 (0.91%) were called active. Inconclusive results (about 2%) are left out. Rule as the data show it: inconclusive = inhibition above about 80% without an active follow-up result; inactive = below that; test concentration not stated here. Only a sample is shown. Results with a measured potency or affinity are listed apart.
# Assay: M. tuberculosis H37Rv growth inhibitors, H37Rv strain (AID 1626);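 also: bacteria incubated seven days before Alamar blue readout; 0% = bacteria only wells and 100% = bacteria with antibiotic wells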
# Details: active compounds read high, concentration not given here
row,Compound,inhibition
1,CN1CCN(C(=S)c2cn(CCOc3ccccc3)c3ccccc23)CC1,13% (inactive)
2,Cc1cc(N/C=C(\C#N)S(=O)(=O)c2ccccc2Cl)nc(C)n1,-9.07% (inactive)
3,CC1=CC(C)(C)N2C(=O)C(=Nc3ccc(O)cc3)c3cccc1c32,3% (inactive)
4,COc1cc2c3c(c1)C(C)=CC(C)(C)N3C(=O)C2=O,-3.11% (inactive)
5,CC(=O)N/C(=C\c1cccc([N+](=O)[O-])c1)C(=O)NC1CCCCC1,-0.9% (inactive)
6,CCN(CC)S(=O)(=O)c1ccc(/C=C/C(=O)O)cc1,-3.16% (inactive)
7,CS(=O)(=O)N(Cc1ccccc1)c1ccc(C(=O)NCC2CCCO2)cc1 (configuration not stated),-13.4% (inactive)
8,CCn1c(/C=C/c2ccccc2[N+](=O)[O-])nc2ccccc2c1=O,2.98% (inactive)
9,CCn1c(/C=C/c2cccc([N+](=O)[O-])c2)nc2ccccc2c1=O,-7.86% (inactive)
10,Cc1ccc(NC(=O)CCNC(=O)c2ccco2)cc1,3.05% (inactive)
11,COc1ccc(NCc2nnc(SCC(=O)NNC(=O)c3ccc(C)cc3)n2C)cc1,-19.4% (inactive)
12,CCN1CCN(c2oc(COc3ccc(-c4ccccc4)cc3)nc2C#N)CC1,10.7% (inactive)
13,COc1ccc(N2CCN(c3oc(COc4ccccc4)nc3C#N)CC2)cc1,-5.04% (inactive)
14,O=S(=O)(c1ccc2oc(=S)[nH]c2c1)N1CCCCC1,-5.83% (inactive)
15,CCC(C)[C@H](NC(=O)NCc1ccc(S(N)(=O)=O)cc1)C(=O)OC (some centres not stated),6.6% (inactive)
16,Cn1cnc2c1c(=O)n(Cc1ccccc1)c(=O)n2C,-6.11% (inactive)
17,c1ccc(-c2cc3c(N4CCN(c5ncccn5)CC4)ncnc3s2)cc1,-0.33% (inactive)
18,c1ccc(-c2cc3c(N4CCCC4)ncnc3s2)cc1,2.65% (inactive)
19,Oc1ccc(N2CCN(c3ncnc4sc(-c5ccccc5)cc34)CC2)cc1,69.8% (inactive)
20,CN1CCN(c2ncnc3sc(-c4ccccc4)cc23)CC1,0.51% (inactive)
21,O=C(NCCN1CCOCC1)N1CCOCC1,-3.24% (inactive)
22,COc1ccc(Cl)cc1NC(=O)c1ccccc1C,4.11% (inactive)
23,Cc1cc(C)c2nc(SC(C)C#N)cc(C)c2c1 (configuration not stated),9.89% (inactive)
24,O=C(CN(Cc1ccco1)C(=O)c1ccccc1)Nc1ccc(Cl)c(Cl)c1,0.53% (inactive)
25,O=C(Nc1ccccc1)C12CC3CC(C1)CC(n1cnc([N+](=O)[O-])n1)(C3)C2,3.45% (inactive)

row,Compound,inhibition
1,O=C(Nc1cccc([N+](=O)[O-])c1)C12CC3CC(C1)CC(n1cnc([N+](=O)[O-])n1)(C3)C2,3.76% (inactive)
2,O=C1c2ccsc2SCCN1Cc1ccccc1Cl,8.66% (inactive)
3,COCCNC(=O)/C(C#N)=C\c1ccc(CNC(=O)C(=O)Nc2ccc(C)c(C)c2)o1,-19% (inactive)
4,CCC(=O)N1CCc2cc(S(=O)(=O)CCC(=O)NCc3ccco3)ccc21,-7.3% (inactive)
5,O=C(c1ccc2ccccc2c1)C1CCCN(C(=O)CCn2cnnn2)C1 (configuration not stated),3.36% (inactive)
6,COc1ccc(C(O)c2nccn2C)cc1 (configuration not stated),4.48% (inactive)
7,Cn1ccnc1C(O)c1ccccc1 (configuration not stated),6.73% (inactive)
8,O=C(NN1C(=O)C2C(C1=O)C1C=CC2C12CC2)c1ccc(Cl)cc1 (configuration not stated),7.63% (inactive)
9,Cc1ccc(NS(=O)(=O)c2cccc([N+](=O)[O-])c2)nc1,2.81% (inactive)
10,CCC(=O)N1CCN(c2nc(-c3ccccc3)c3c(c2C#N)CCCC3)CC1,6.35% (inactive)
11,CC1(C)Cc2c(C#N)c(N3CCN(C(=O)c4ccco4)CC3)nc(Cc3ccccc3)c2CO1,-5.53% (inactive)
12,CC(C)C(=O)N1CCN(c2nc(-c3ccccc3)c3c(c2C#N)CCCC3)CC1,7.25% (inactive)
13,O=C(c1ccco1)N1CCN(c2nnc(-c3ccccc3)c3ccccc23)CC1,1.18% (inactive)
14,CCc1nc(N2CCN(C(=O)c3ccccc3)CC2)c(C#N)c2c1COC(C)(C)C2,-3.57% (inactive)
15,Cc1ccc(-c2nnc(N3CCN(C(=O)CN4CCOCC4)CC3)c3ccccc23)cc1,0.29% (inactive)
16,O=C(/C=C/c1ccc(Br)cc1)NCc1cccs1,8.29% (inactive)
17,Cc1cc(C)cc(N2C(=O)CSC2c2cccs2)c1 (configuration not stated),-1.33% (inactive)
18,O=C(O)c1sccc1SCc1ccc(Cl)c(Cl)c1,-2.78% (inactive)
19,O=C(CNS(=O)(=O)c1cccc(Cl)c1)Nc1ccc(-c2nc3ccccc3s2)cc1,1.91% (inactive)
20,O=C1[C@@H]2[C@H](C(=O)N1Cc1cccnc1)[C@H]1C=C[C@@H]2C1,4% (inactive)
21,COc1ccc(NC(=O)NCCCN2CCC(Cc3ccccc3)CC2)cc1,-4.94% (inactive)
22,C#C[C@]1(O)CCC2C3CCC4=Cc5oncc5CC4(C)C3CCC21C (some centres not stated),3.82% (inactive)
23,CCOC(=O)c1sc(N2N=C(C)C(N=Nc3cccc(C)c3)C2=O)nc1C (configuration not stated),57.3% (inactive)
24,NCCOc1cnn(-c2ccccc2Cl)c(=O)c1Cl,0.22% (inactive)
25,COc1ccc(NC(=O)N2CCCC(c3nc(-c4ccc(C(C)C)cc4)no3)C2)cc1 (configuration not stated),10.7% (inactive)

row,Compound,inhibition
1,Cn1c(-c2ccc3c(c2)OCO3)cnc1NCc1ccc(Cl)cc1,-3.22% (inactive)
2,Cn1c(-c2ccc3c(c2)OCO3)cnc1NCc1ccccc1,-5.95% (inactive)
3,CC(C)C[C@H](NC(=O)c1nc[nH]c1C(=O)NCc1ccccc1)C(=O)OCc1ccccc1,-9.88% (inactive)
4,O=S(=O)(c1ccc(-n2cnnn2)cc1)N1CCC(N2CCCCC2)CC1,0.43% (inactive)
5,CC(C)CNC(=O)NC(=O)COC(=O)c1cccc(NS(=O)(=O)c2ccc(F)c(F)c2)c1,27.8% (inactive)
6,Cc1cc(C)n2c(=S)[nH]nc2n1,-1.62% (inactive)
7,CCCC(=O)NC(C)c1nc2ccccc2n1CC (configuration not stated),1.48% (inactive)
8,O=C(Nc1ccc(Cl)cc1)NC1CCCCC1,-3.67% (inactive)
9,CC(C)c1ccc(NC(=S)NC2CCCCCC2)cc1,-13.8% (inactive)
10,Cc1ccc(NC(=O)C2CCN(C(=O)NC3CCCCC3)CC2)cc1Cl,7.5% (inactive)
11,O=C(Nc1ccc(F)c(F)c1)NC1CCCCC1,-11.3% (inactive)
12,Cc1noc(C)c1S(=O)(=O)N1CCCCC1,-4.38% (inactive)
13,CCC(C)(C)C(=O)Nc1ccc(OC)cc1[N+](=O)[O-],-0.65% (inactive)
14,Cc1csc(NC(=O)c2cc3c(s2)CCCCC3)n1,16.1% (inactive)
15,CCc1nnc(NC(=O)c2cc3c(s2)CCCCC3)s1,-9.6% (inactive)
16,Cc1cc(Cl)ccc1NC(=O)C1CCCN1C(=O)c1cccs1 (configuration not stated),0.31% (inactive)
17,CCN(CC)CCn1c(SCC(=O)NCc2ccccc2)nc2c(sc3ccccc32)c1=O,3.01% (inactive)
18,COc1ccc(Nc2c3c(nc4ccccc24)CCCC3)cc1OC,8.23% (inactive)
19,O=C(CSc1nnc(NC(=O)c2ccccc2C(=O)O)s1)Nc1ccccc1Cl,-9.06% (inactive)
20,CCOc1cc(/C=C/c2cc(C(F)(F)F)[nH]c(=O)n2)ccc1O,2.01% (inactive)
21,COc1cc(C(=O)N/N=c2/sc3ccccc3n2C)cc(OC)c1OC,-5.9% (inactive)
22,COc1ccccc1NC(=O)c1cc2ccccc2nc1C,2.95% (inactive)
23,CCCc1cc(=O)oc2cc(OCC(=O)NCc3cccs3)ccc12,7.98% (inactive)
24,O=C(COc1ccc2c(-c3ccccc3)cc(=O)oc2c1)NCc1cccs1,1.19% (inactive)
25,COc1ccc(Cn2ccnc2CO)cc1[N+](=O)[O-],-1.53% (inactive)

row,Compound,inhibition
1,O=C(O)c1cc(-c2ccccc2)nc2ccccc12,-5.49% (inactive)
2,O=C(NC(=S)Nc1ccccc1)c1cc(-c2ccccc2)nc2ccccc12,-4.77% (inactive)
3,COc1cccc(-c2cc(C(=O)Nn3cnnc3)c3ccccc3n2)c1,2.95% (inactive)
4,COc1ccc(-c2cc(C(=O)Nc3nc4c(C)cccc4s3)c3ccccc3n2)cc1OC,12.1% (inactive)
5,COc1ccc(-c2cc(C(=O)Nc3ccc(O)cc3)c3ccccc3n2)cc1OC,14.5% (inactive)
6,O=C(Nc1nc2ccccc2s1)c1cc(-c2ccco2)nc2ccccc12,13.9% (inactive)
7,O=C(C[n+]1ccccc1)Nc1c(Cl)cc(Cl)cc1Cl,-1.93% (inactive)
8,Cn1cnnc1SCC(=O)Nc1nc(-c2ccccc2)cs1,-4.7% (inactive)
9,COc1ccc(NC(=O)CSc2nc3c([nH]c4ccccc43)c(=O)n2C)cc1,7.61% (inactive)
10,Cc1ccc(OCC(=O)c2cc(C)n(CC(F)(F)F)c2C)c([N+](=O)[O-])n1,-2.91% (inactive)
11,N/C(CS(=O)(=O)c1ccccn1)=N\OC(=O)c1ccc(Cl)cc1,-1.94% (inactive)
12,Cn1ncc(N)c1C(=O)Nc1cccc(C(F)(F)F)c1,4.36% (inactive)
13,O=C(c1cccc(Cl)c1)N1CCC(=O)N(C(COCc2ccccc2)Cc2ccccc2)CC1 (configuration not stated),-0.16% (inactive)
14,CCOC(=O)c1sc2nc3c(SCC(=O)O)cc(C(=O)c4cc(F)ccc4O)cn3c(=O)c2c1C,-5.14% (inactive)
15,Cc1ccc(Oc2nc(C(F)(F)F)nc3ccccc23)cc1,9.79% (inactive)
16,FC(F)(F)c1cc(Oc2ccc(Cl)cc2)nc(-c2ccccn2)n1,11.7% (inactive)
17,CSc1nc(Oc2ccc(F)cc2)c2ccccc2n1,8.64% (inactive)
18,CC(=O)Nc1cccc(Oc2nc(-c3ccccn3)nc3ccccc23)c1,3.26% (inactive)
19,COc1ccc(Oc2nc(-c3ccncc3)nc3ccccc23)cc1,3.37% (inactive)
20,Cc1cc(Oc2ccc(Cl)cc2)nc(-c2ccccc2O)n1,20.4% (inactive)
21,C/C(=N\Nc1nc(-c2ccccn2)nc2ccccc12)c1ccc(F)cc1,67.4% (inactive)
22,CC(=O)Nc1ccc(Oc2nc(-c3ccccn3)nc3ccccc23)cc1,-12.6% (inactive)
